Screening data (PubChem BioAssay)
Only a selection was taken, and hits are over-represented in it overall.
CBFb-RUNX1 inh = qHTS Assay for Compounds Blocking the Interaction Between CBF-beta and RUNX1 for the Treatment of Acute Myeloid Leukemia; Runt-related transcription factor 1 (Homo sapiens) + Core-binding factor subunit beta …; AlphaScreen CBFb-His/RUNX1-biotin binding, biochemical; Potency, µM (titrated, usually from 59.8 µM), for the others: at the top dose activity, negative = inhibition, usual class: inhibitors; 230,000 tested, under 10 active; further: % of control where 0% means no effect
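His-tagged CBF-beta and biotinylated RUNX1 (30 nM each) were premixed 20 min at room temperature, exposed to compound for 15 min, then given nickel-chelate and streptavidin AlphaScreen beads (50 ng each). After 90 min, AlphaScreen signal was read.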
N370S GC mod = qHTS Assay for Inhibitors and Activators of N370S glucocerebrosidase as a Potential Chaperone Treatment of Gaucher Disease | Potency, µM (series often up to 59.4 µM), inactives show at the highest dose activity change, negative = inhibition, actives largely listed as inhibitors | N370S GC spleen homogenate, 4MU-glucoside fluorescence | 330,000 compounds, 0.092% hits;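 further: potency means the concentration at half of the fitted maximal effect; 0% = full enzyme activity and -100% = no enzyme basal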
Glioma ERSR ind = qHTS for Inducers of the Endoplasmic Reticulum Stress Response (ERSR) in Human Glioma: qHTS | U87-MG GRP78 promoter luciferase reporter, 16 h | Potency, µM, without a hit: top-dose activation, actives largely listed as activators | 420,000 compounds, 0.02% hits; further: potency means the concentration at half of the fitted maximal effect; series mostly up to about 76 µM; % of control where 0% means no effect; nearly all actives have a fitted effect of over 35% in size
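Stably transfected U87-MG glioma cells carrying a GRP78-based luciferase sensor; 16 h compound incubation. Luminescence end-point read 10 min after Bright-Glo addition at room temperature.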
Integrin act MD = qHTS for Activators of Integrin-Mediated Alleviation for Muscular Dystrophy. alpha7betagal myoblasts, beta-gal FDG fluorescence, 48 h. Potency, µM (series often up to 38.3 µM), inactives show at the highest dose activation, most hits filed as activators. 350,000 compounds, 0.064% hits. AID 624291, 2012;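 further: potency means the concentration at half of the fitted maximal effect; 100% = response of the positive control SU9516; nearly all actives have a fitted effect of over 60% in size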
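Alpha7betagal+/- myoblasts (passage 13) were plated 16-24 hr, then exposed to compounds (1:260 dilution of DMSO stock) for 48 hours at 37C. After MPER lysis, β-galactosidase reporter activity was read as FDG fluorescence (ex 480/em 540) after 30 minutes.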
ClpP mod = qHTS Assay for Activators of ClpP; Potency, µM (highest dose often 57.5 µM), without a hit: top-dose activity change, negative = active; ATP-dependent Clp protease proteolytic subunit (Bacillus subtilis (strain 168)), P80244; purified B. subtilis ClpP, FRET peptide cleavage, 20 min; 340,000 compounds, 1.9% hits; active means well fitted falling curve with a large enough effect; inconclusive means small, poorly fitted or top-dose-only effect; inactive means no such curve, though single readings can be large or run the other way; further: potency means the concentration at half of the fitted maximal effect; the source files actives as falling curves though it sought activators and does not explain the sign; nearly all actives have a fitted effect of over 65% in size
Target sequence (P80244 whole entry, looked up): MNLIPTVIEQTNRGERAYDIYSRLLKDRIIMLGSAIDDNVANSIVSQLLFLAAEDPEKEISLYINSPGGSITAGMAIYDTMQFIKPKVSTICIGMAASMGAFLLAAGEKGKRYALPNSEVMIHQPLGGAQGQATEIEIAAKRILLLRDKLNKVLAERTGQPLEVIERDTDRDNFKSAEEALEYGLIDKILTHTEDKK
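ClpP 10 microg/mL final, pH 8 Tris/KCl buffer with BSA, glycerol, Tween-20; compound pinned in; FRET-FV substrate; RT 20 min; Ex320/Em430; ΔFRET vs ADEP 5.8 microM, DMSO, no enzyme.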
Anesthetic bind = qHTS Assay for Identification of Novel General Anesthetics | 350,000 compounds, 0.074% hits | AID 485281, 2010 | Ferritin light chain (Equus caballus), P02791 | Potency, µM (highest dose often 77.5 µM), for the others: at the highest dose activity change, negative = displacement, most hits filed as inhibitors | apoferritin/1-aminoanthracene competitive binding, fluorescence; further: potency means the concentration at half of the fitted maximal effect; on the % scale 0 is the no-effect control and ±100 the full control effect; nearly all actives have a fitted effect of over 20% in size
Target sequence (P02791 2-175 limits assumed): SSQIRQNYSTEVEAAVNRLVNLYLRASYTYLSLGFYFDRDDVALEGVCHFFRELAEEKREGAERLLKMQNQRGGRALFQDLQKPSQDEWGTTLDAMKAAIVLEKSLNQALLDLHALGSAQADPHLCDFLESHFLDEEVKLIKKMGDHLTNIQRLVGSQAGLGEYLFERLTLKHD
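10 uM apoferritin + 50% sat. 1-AMA, PBS; cpd 10 min RT; Ex380/Em535 endpoint; normalized to free probe vs complex; 4-param Hill fit; propofol titration as pos. ctrl.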
Numbers without * were called inactive; u = inconclusive; x = no result shown; ! = not confirmed by another sample; [ ] = another dose, or the depositor's remark. Unless noted, the call rests on the fitted dose curve; in most records, active means well fitted curve in the direction sought with a large enough effect; inconclusive means small, poorly fitted or top-dose-only effect, or another doubt; inactive means no such curve, though single readings can be large; an effect the other way counts as inactive or inconclusive.

SMILES	CBFb-RUNX1 inh	N370S GC mod	Glioma ERSR ind	Integrin act MD	ClpP mod	Anesthetic bind
N#Cc1c(NCCO)nc(NCc2ccccc2)c2c1CCN(Cc1ccccc1)C2	-13%	1%	-1%	-32%	10µM*	106%
CCOC(=O)c1ccc(NC(=O)CN2C(=O)CSC2=O)cc1	-1%	4%	4%	-11%	1%	-9%
O=C(/C=C/c1ccc2c(c1)OCO2)N1CCOCC1	-1%	-17%	-4%	-15%	u	-6%
Cc1cc(C2C(C#N)=C(N)Oc3n[nH]c(C)c32)c(C)s1 (stereo not drawn)	-1%	-3%	9%	-39%	18µM*	-1%
Oc1ccccc1-c1nc2c3ccccc3c3ccccc3c2[nH]1	18%	u	8%	25%	4%	-9%
Cc1cc(N2CCN(c3ccccn3)CC2)n2cc(-c3ccccc3)nc2n1	3%	-1%	-1%	6%	28µM*	-3%
CCCOC(=O)CSc1nc(N)c(C#N)c(-c2ccco2)c1C#N	x	x	-3%	6%	25µM*	x
Cc1ccccc1-c1nccc(Nc2ccc(F)cc2)n1	x	20µM*	8%	x	x	x
CN(CCO)C(=O)c1cn(C2CCCN(Cc3cccc4ccccc34)C2)nn1 (stereo not drawn)	x	x	-3%	x	x	x
Cc1cccc(NC(=S)N/C(=N/S(=O)(=O)c2ccccc2)c2ccccc2)c1	-2%	1%	1%	0%	2.2µM*!	2%
CCC1(C2CCN(C(=O)c3ccc(C)c(C)c3)CC2)NC(=O)N(CCc2scnc2C)C1=O (stereo not drawn)	x	x	-1%	x	x	x
Oc1ccc(CN2CCCCC2)nc1-c1ccccc1	6%	1%	-1%	6%	35µM*	-4%
O=C(O)c1ccc(/C=N/Nc2ccc(F)cc2F)cc1	-11%	-4%	-10%	-14%	0%	-9%
O=C(NCCN1CCOCC1)c1cnn(-c2nccc(-c3ccccc3C(F)(F)F)n2)c1C1CC1	x	x	-4%	x	x	x
CCc1ccccc1NC(=O)NC1CCCCC1	0%	8%	-5%	2%	3.2µM*	-3%
CC(C)Cn1cc(C(=O)NCCCN2CCCC2=O)c2c3ccccc3n(C)c2c1=O	5%	-6%	-4%	-14%[7.66 µM]	16µM*	-7%
c1ccc2c(c1)OCC(c1nnc3sc(-c4ccc5c(c4)OCO5)nn13)O2 (stereo not drawn)	0%	0%	9%	4%	28µM*	u
CC(C)CN(C(=O)COC(=O)c1cccnc1Cl)c1c(N)n(Cc2ccccc2)c(=O)[nH]c1=O	x	-8%	2%	-1%	28µM*	x
NC(=O)c1cc([N+](=O)[O-])ccc1NCc1cccc2ccccc12	x	-13%	-4%	-7%	0%	x
[O-][N+]12CCCc3cccc(c31)CCC2	x	x	-3%	x	-10%	x
COCc1c(C(=O)NC2CCCC2)cnn1-c1nccc(-c2cccs2)n1	x	x	1%	x	x	x
COc1ccc2oc(C(=O)OCC(=O)N(C)C3CCS(=O)(=O)C3)c(C)c2c1 (stereo not drawn)	x	-11%	-3%	16%	10µM*	x
Cc1ccc(NC(=O)Cn2c(=O)n(Cc3nc(C)no3)c(=O)c3cc4c(cc32)OCO4)c(Cl)c1	x	x	-2%	x	6%	8%
O=S(=O)(c1ccccc1)N1CCN(C(=S)Nc2ccc(F)cc2)CC1	5%	-1%	-5%	-5%	20µM*	-13%
COc1cc2[nH]c(=O)n(CCCCCC(=O)N3CC=C(c4ccccc4)CC3)c(=O)c2cc1OC	-1%	3%	-7%	-32%	18µM*	-4%
SMILES	CBFb-RUNX1 inh	N370S GC mod	Glioma ERSR ind	Integrin act MD	ClpP mod	Anesthetic bind
CC(C)N(CC#CC(O)(c1ccccc1)c1ccccc1)CCO	6%	2%	-6%	-19%	10%	0%
Nc1nc(N)c2c(OCc3ccc(C(F)(F)F)cc3)cccc2n1	x	x	-5%	x	5%	x
CC(=O)N1CCN(CC(=O)Nc2cc([N+](=O)[O-])ccc2Cl)CC1	-3%	-9%	-7%	-1%	x	-5%
O=C(NCc1ccccc1)c1c2c(nc3ccccc13)C(=O)N(C1CCCCC1)C2	x	x	-5%	x	-28%	-11%
Cc1c(C)c2ccc(OCC(=O)N(C)C)c(C)c2oc1=O	7%	3%	1%	-15%	-1%	-4%
COc1ccc(CN2[C@@H](CC(=O)O)c3ccc(/C=C/C(=O)O)cc3S2(=O)=O)cc1	x	x	-4%	x	0%	x
Cc1cc(N)ccc1-n1c(C)ccc1C	u	6%	-2%	-26%	32µM*	-22%
OC1(c2cccnc2)CCN(Cc2ccc3c(c2)CN(Cc2cccc(F)c2F)CCO3)CC1	x	x	-5%	x	x	x
Cc1cccc(CNc2ccnc(-c3ccccc3Cl)n2)c1	x	7.1µM*	-3%	x	x	x
COc1ccc2oc(C(=O)OCC(=O)N3C(C)CCCC3C)c(C)c2c1 (stereo not drawn)	x	3%	2%	17%	u	u
COc1ccccc1CNc1ccccc1F	11%	2%	-2%	1%	x	u
N#Cc1c(C(F)(F)F)cc(-c2ccccc2Cl)[nH]c1=O	27%	26%	0%	11%	3.5µM*	11%
Oc1cccc(/C=N/c2c(-c3ccco3)nc3ccccn23)c1	7%	-9%	-3%	-37%	28µM*	-14%
Cc1ccccc1S(=O)(=O)Oc1ccccc1C(=O)Oc1ccccc1	22%	9%	-1%	-11%	25µM*	-14%
O=C(CN1C(=O)c2ccccc2C1=O)NCC1Cc2cccc(-c3ncccn3)c2O1 (stereo not drawn)	x	x	0%	x	x	x
Cc1c(OCC(=O)OC(C)C)ccc2c3c(c(=O)oc12)CCC3	8%	-7%	4%	-5%	32µM*	-2%
